# The full list was thinned out, with hits kept by preference.
# Giardia FBPA inh – qHTS Assay for Inhibitors of Fructose-1,6-bisphosphate Aldolase from Giardia Lamblia | A8B2U2 | purified Giardia FBPA | Potency, µM (top dose mostly 59.6 µM), for inactives: at the top dose activity, negative = inhibition, actives largely listed as inhibitors | hit rate 0.71% among 290,000 | AID 2451, 2010; further: potency means the concentration at half of the fitted maximal effect; on the % scale 0 is the no-effect control and ±100 the full control effect; nearly all actives have a fitted effect of over 55% in size
#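 Giardia FBPA (40 nM reagent) was preincubated 10 min at RT with compound (up to 57.5 uM final), then substrate plus GAPDH/TPI/NAD/arsenate coupling system with diaphorase/resazurin was added; resorufin fluorescence (525/598 nm) was read after 20 min.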
# Shiga toxin inh – A qHTS for Small Molecule Inhibitors of Shiga Toxin; Vero cells, Shiga toxin protein synthesis inhibition reporter; inhibition, % at 38.7 µM; hit rate 9.2% among 290,000; AID 2315, 2010; in the data active means inhibition mostly above about 28%, no sharp cut-off; inactive means mostly below about 43%; further: 0% is about no effect
# LmPK inh – qHTS Assay for Inhibitors of Leishmania Mexicana Pyruvate Kinase (LmPK); purified LmPK, Kinase-Glo ATP luminescence, 1 h; Potency, µM (doses to about 57.5 µM), without a hit: at the top dose activity change, negative = inhibition, hits mostly inhibitors; hit rate 0.37% among 290,000; AID 1721, 2009; further: potency means the concentration at half of the fitted maximal effect; on the % scale 0 is the no-effect control and ±100 the full control effect
# Target sequence (Q27686 whole entry, looked up): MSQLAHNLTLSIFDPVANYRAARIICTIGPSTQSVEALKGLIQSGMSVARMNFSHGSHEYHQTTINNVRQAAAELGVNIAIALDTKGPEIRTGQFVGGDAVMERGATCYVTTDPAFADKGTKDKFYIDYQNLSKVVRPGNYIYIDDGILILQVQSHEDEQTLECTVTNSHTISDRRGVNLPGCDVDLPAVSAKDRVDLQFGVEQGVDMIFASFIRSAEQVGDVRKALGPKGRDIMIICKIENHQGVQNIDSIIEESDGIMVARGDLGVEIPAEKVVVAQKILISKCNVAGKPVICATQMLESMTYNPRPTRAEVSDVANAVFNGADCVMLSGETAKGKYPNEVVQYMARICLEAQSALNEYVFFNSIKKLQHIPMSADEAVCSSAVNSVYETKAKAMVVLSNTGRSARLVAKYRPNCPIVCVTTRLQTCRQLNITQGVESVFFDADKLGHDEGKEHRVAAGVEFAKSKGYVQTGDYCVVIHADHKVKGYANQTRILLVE
#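 Purified LmPK (0.1 nM) converted ADP (0.1 mM) to ATP with PEP (0.5 mM) in imidazole buffer pH 7.2 with KCl and MgCl2, 1 h at room temperature. ATP was read by Kinase-Glo luminescence; data normalized to uninhibited and no-enzyme controls.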
# Sm TGR block – qHTS Assay for the Inhibitors of Schistosoma Mansoni Peroxiredoxins; Potency, µM (highest dose often 114 µM), inactives show at the top dose activity change, negative = inhibition, usual class: inhibitors; purified TGR, DTNB reduction, TNB absorbance 405 nm; Schistosoma mansoni thioredoxin glutathione reductase (TGR), Q962Y6; hit rate 3% among 360,000; further: potency means the concentration at half of the fitted maximal effect; on the % scale 0 is the no-effect control and ±100 the full control effect; nearly all actives have a fitted effect of over 60% in size
#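 First, TGR (20 nM dispensed) and NADPH were mixed with compound. Second, a 15 min room-temperature incubation followed. Third, further NADPH and then DTNB were added to start the reaction. Finally, TNB absorbance was monitored kinetically.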
# CHX counter – Cycloheximide Counterscreen for Small Molecule Inhibitors of Shiga Toxin | hit rate 12% among 300,000 | cell reporter, cycloheximide protein synthesis inhibition counterscreen | max response, %; in the data active means max response mostly above about 13%, no sharp cut-off; inactive means mostly below about 14%; further: read at 38.3 µM for the half of the compounds with a filed dose; 0% is about no effect
# TbPYK inhibitor – qHTS of Trypanosoma Brucei Inhibitors | pyruvate kinase (Trypanosoma brucei), Q57TT1 | TbPYK enzyme, Kinase-Glo Plus ATP luminescence, 45 min | Potency, µM (top dose mostly 76.8 µM), without a hit: at the highest dose activity, negative = inhibition, most hits filed as inhibitors | hit rate 0.12% among 410,000 | AID 624173, 2012; further: potency means the concentration at half of the fitted maximal effect; on the % scale 0 is the no-effect control and ±100 the full control effect; nearly all actives have a fitted effect of over 50% in size
#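 In this concentration-response screen, enzyme-free wells defined baseline while DMSO plates tracked drift. Each reaction combined TbPYK, substrate, compound and 130 uM ADP for 45 min at room temperature. Kinase-Glo Plus luminescence gave the signal.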
# Active calls of the source: *; ? = inconclusive; nt = no result shown; [ ] = remark or other dose. Unless noted, the call rests on the fitted dose curve; in most records, active means well fitted curve in the direction sought with a large enough effect; inconclusive means small, poorly fitted or top-dose-only effect, or another doubt; inactive means no such curve, though single readings can be large; an effect the other way counts as inactive or inconclusive.
SMILES,Giardia FBPA inh,Shiga toxin inh,LmPK inh,Sm TGR block,CHX counter,TbPYK inhibitor
N/C(=N\OC(=O)CCCOc1ccccc1)c1ccccc1,4.4%,13.5,-9.4%,1.1%,22.9*,-11.5%
COc1ccc(/C=C/C(=O)O)cc1S(=O)(=O)NCc1ccco1,1.5%,18.5,-1.4%,?,0.7,-0.7%
O=C(Nc1ccc(Nc2ccccc2)cc1)c1ccccc1,nt,nt,nt,nt,nt,5.4%
Cc1nn(-c2ccccc2)c(=S)c2ccccc12,2.5%,60.1*,2.5%,6.1%,19.9*,4.7%
CC(C)(C)c1ccc(NC(=O)COC(=O)CCN2C(=O)c3cccc([N+](=O)[O-])c3C2=O)cc1,-2.5%,7.1,0.3%,-7.2%,17.9*,2.7%
COc1ccc(Cl)cc1-c1n[nH]c(=S)n1C,-5.6%,-14.5,-17.3%,2.9%,-3.8,?
CCN(CC(=O)Nc1ccccc1OC)C(=O)CN1C(=O)NC(C)(c2ccc3ccccc3c2)C1=O (stereo not drawn),nt,nt,nt,nt,nt,-8.9%
CC(=O)c1ccc2c(c1)OCO2,2.2%,23.7,1.4%,-13.3%,-1.8,-2.4%
CCOC(=O)c1cnc2ccccc2c1NCc1ccco1,-9.4%,52.1*,-0.4%,-28.5%,22.6*,3.0%
Cc1ccc2nc(NC(=O)CCn3c(=O)sc4ccccc43)sc2c1,-1.1%,10.9,-0.6%,-3.9%,1.2,5.7%
CCOC(=O)[C@]12CCC=C1N(CCC1=CCCCC1)C(=O)[C@H](CC(=O)NCc1cccc3ccccc13)C2,nt,nt,nt,nt,nt,1.5%
Fc1ccc(-c2nnc(SCc3cccnc3)o2)cc1,-0.2%,66.3*,3.4%,0.0%,25.6*,-6.9%
Oc1ccc(CNc2cccc(C(F)(F)F)c2)c2cccnc12,nt,nt,nt,0.316µM*,nt,nt
COc1ccc(CCNC(=O)CSc2cn(CCNC(=O)c3ccc(OC)c(OC)c3)c3ccccc23)cc1OC,nt,nt,nt,5.0%,nt,-2.2%
O=C(NCCCc1nc2ccccc2n1Cc1ccc(Cl)cc1Cl)c1ccco1,nt,nt,nt,8.4%,nt,0.0%
O=C(c1cc2ccccc2cc1O)N1CCCC(C(F)(F)F)C1 (stereo not drawn),nt,-13.5,-7.4%,28.2µM*,9.5,3.0%
COc1ccc(OC)c(C2CC(=O)Nc3c2c(=O)[nH]c2nc4ccccc4n32)c1 (stereo not drawn),nt,nt,nt,6.5%,nt,3.9%
CSc1n[nH]c(NCc2ccc(Cl)cc2)n1,0.7%,51.3*,1.0%,-2.0%,15.5*,nt
O=C(Nc1ccc(NC(=O)c2ccccc2Cl)nc1)c1ccco1,4.2%,69.0*,-2.1%,1.8%,16.8*,-19.9%
O=C(Nc1ccc(F)cc1)c1ccccc1,1.4%,103.1*,-24.9%,40.3%,44.1*,-4.6%
COc1cc(/C=N/N2CCCCC2)cc(OC)c1O,-26.1%,23.8,-28.4%,14.1µM*,8.4,?
CCOC(=O)c1c(C)nc2cc(C)ccn12,-0.9%,26.9,-3.4%,-5.7%,-1.2,-3.2%
Cc1ccc(NS(=O)(=O)Cc2ccccc2)nc1,?,55.9*,-9.8%,-0.1%,24.8*,-0.1%
CN(C)S(=O)(=O)c1cccc(COC(=O)Cc2c(F)cccc2Cl)c1,nt,26.8,-10.8%,22.2%,13.7*,0.7%
Cn1c(=O)oc2cc(S(=O)(=O)N3CCCC(C(=O)N4CCN(c5cccc(Cl)c5)CC4)C3)ccc21 (stereo not drawn),nt,nt,nt,1.7%,nt,-6.0%
SMILES,Giardia FBPA inh,Shiga toxin inh,LmPK inh,Sm TGR block,CHX counter,TbPYK inhibitor
Cc1ccc(C2=CC(c3cccs3)n3nnnc3N2)cc1 (stereo not drawn),-0.1%[12.9 µM],81.1,1.2%,5.8%,47.4*,-16.2%
Cc1ccc(-c2csc(NC(=O)c3ccccc3Cl)c2C(=O)O)cc1,-13.2%,39.5*,-2.0%,11.9%,23.5*,2.7%
CC(C)CC1(C(=O)NCCc2c[nH]c3ccccc23)C=CCN1C(=O)c1ccccc1 (stereo not drawn),-3.2%,10.9,-0.5%,39.8µM*,10.2,-13.3%
O=C(O)c1ccc(N/N=C/c2cc3cc4c(cc3nc2Cl)OCCO4)cc1,-18.0%,-2.3,-22.1%,-21.4%,11.7*,-6.0%
O=C(CCS(=O)(=O)c1ccccc1)N1CCOCC1,5.2%,52.5,1.9%,-1.4%,31.4*,-3.7%
O=C(NN=C(Cc1ccccc1)Cc1ccccc1)c1ccc(F)cc1,7.6%,76.6*,-2.5%,-3.1%,35.9*,4.7%
Cc1cccc(-n2c(C)nc3cc(C(=O)NCCC4=CCCCC4)ccc32)c1,nt,nt,nt,-5.8%,nt,-16.8%
CCOC(=O)CCN1C(=O)[C@H]2[C@H]3[C@H](O)[C@H](O)C/C(=N/OC/C=C(\C)CCC=C(C)C)[C@@H]3CC[C@@H]2C1=O,0.7%[12.9 µM],nt,nt,nt,nt,nt
O=C(c1ccc(-c2nnc(-c3ccccc3)o2)cc1)N1CCCCCC1,-4.1%,82.6*,?,0.5%,15.4,?
Cc1c(Cl)ccc2c1NC(=O)[C@]21N[C@@H](CCC(N)=O)[C@H]2C(=O)N(c3ccc(F)cc3)C(=O)[C@H]21,2.5%,-13.2,1.5%,12.6µM*,-1.5,-1.9%
NNc1ccc2nncn2n1,?,10.0,5.7%,35.5µM*,-1.4,0.3%
CCn1c(=O)n(CC)c2cc(N3CCCC3)c(NC(=O)Nc3cc(C)cc(C)c3)cc21,nt,nt,nt,-10.1%,nt,0.5%
COc1ccccc1NC(=O)CSc1nnc2ccccn12,nt,nt,nt,-1.8%,nt,-0.5%
CCCc1nc2ccccc2n2c(-c3cccc(C)c3)c3c(=O)n(C)c(=O)n(C)c3c12,nt,nt,nt,-2.6%,nt,0.1%
CC1CCC(NC(=O)CNC(=O)c2cccs2)CC1 (stereo not drawn),nt,115.6*,-10.3%,6.8%,45.3*,5.4%
COc1cc(C2N=C(N)Nc3nc4ccccc4n32)ccc1OCC(=O)O (stereo not drawn),nt,nt,nt,8.2%,nt,-1.4%
O=C(Nc1ccc(-c2nc3ccccc3o2)cc1)c1cccnc1,nt,114.8*,0.9%,19.0%,43.8*,-1.5%
COc1ccc(C2C(C(=O)c3ccccc3)=C(C)Nc3nc4ccccc4n32)c(OC)c1 (stereo not drawn),9.0%,43.0*,-0.9%,-12.9%,31.4*,0.1%
CCc1nc2ccccc2n1CC(=O)NC1CCS(=O)(=O)C1 (stereo not drawn),nt,nt,nt,nt,nt,-3.2%
NC(=O)C1CCCN1S(=O)(=O)c1ccc2ccccc2c1 (stereo not drawn),nt,-19.5,0.8%,0.0%,-1.8,-0.1%
COc1ccc(-c2c3c(=O)n(C)c(=O)n(C)c3c3n2-c2ccccc2NC3c2ccc(OC)cc2)cc1 (stereo not drawn),nt,nt,nt,-0.5%,nt,-0.8%
